Bioassay records: PubChem BioAssay, National Center for Advancing Translational Sciences (NCATS)
The full list was thinned out, with hits kept by preference.
IL1B secr inh: qHTS for Inhibitors of Inflammasome Signaling: IL-1-beta AlphaLISA Primary Screen | activity change, % at 57.5 µM | actives 4.7% (n = 360,000) | AID 743279, 2014 | THP-1 LPS/ATP IL-1B secretion, AlphaLISA, 16 h; hits give low values; in the data active = activity change below about -50%; inconclusive = mostly about -30% to -49%
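Secreted IL-1B measured by AlphaLISA bead assay after 16 h compound exposure of THP-1 cells; compounds (final up to 57.5 uM) added 1 h before LPS (250 ng/mL) and ATP (1.25 mM) stimulation; lower signal means less secretion.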
ALOX12 inh: Primary qHTS assay for inhibitors of human arachidonate 12S-lipoxygenase (ALOX12): Round 2; Polyunsaturated fatty acid lipoxygenase ALOX12 (Homo sapiens), P18054; purified 12hLO, xylenol orange hydroperoxide absorbance; Potency, µM (series often up to 108 µM), most hits filed as inhibitors; actives 1.1% (n = 580,000); AID 1671190, 2021
Target sequence (P18054 whole entry, looked up): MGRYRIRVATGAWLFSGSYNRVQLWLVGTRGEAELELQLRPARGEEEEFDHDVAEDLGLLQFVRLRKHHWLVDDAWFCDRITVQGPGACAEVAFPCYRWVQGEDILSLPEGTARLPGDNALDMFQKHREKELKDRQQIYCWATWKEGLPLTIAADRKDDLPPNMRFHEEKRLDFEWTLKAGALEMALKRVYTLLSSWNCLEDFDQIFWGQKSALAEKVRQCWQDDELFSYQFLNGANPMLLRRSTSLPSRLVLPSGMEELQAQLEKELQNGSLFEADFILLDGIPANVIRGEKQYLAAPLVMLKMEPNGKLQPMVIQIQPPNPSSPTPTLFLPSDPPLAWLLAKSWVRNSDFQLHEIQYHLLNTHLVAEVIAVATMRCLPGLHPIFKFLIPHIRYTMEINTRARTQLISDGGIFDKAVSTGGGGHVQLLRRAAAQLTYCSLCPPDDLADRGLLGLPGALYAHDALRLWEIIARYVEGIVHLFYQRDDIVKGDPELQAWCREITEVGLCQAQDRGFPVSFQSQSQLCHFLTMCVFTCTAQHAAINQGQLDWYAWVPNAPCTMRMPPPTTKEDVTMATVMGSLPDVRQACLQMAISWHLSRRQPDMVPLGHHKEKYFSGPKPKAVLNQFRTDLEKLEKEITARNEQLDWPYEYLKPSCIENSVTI
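Purified human 12hLO at 150 nM in 25 mM Hepes, 0.01% Triton X-100, pH 7.0, preincubated 15 min at room temperature with compound. Reaction started with 40 uM arachidonic acid, 30 min at room temperature. Hydroperoxide measured by Fe-xylenol orange, 573/405 nm absorbance ratio.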
DT40 TDP1 no CPT: qHTS for Inhibitors of human tyrosyl-DNA phosphodiesterase 1 (TDP1): qHTS in cells in absence of CPT; Potency, µM (series often up to 46.2 µM), actives largely listed as inhibitors; DT40 Tdp1-/- hTDP1 cells, no CPT, ATP luminescence, 48 h; actives 15% (n = 420,000); also: nearly all actives have a fitted effect of over 55% in size
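Luminescent ATP content (CellTiter-Glo) served as the growth readout. Knockout chicken DT40 cells expressing human TDP1 were exposed to compounds without camptothecin for a minimum 48 hr at 37 °C.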
DT40 TDP1 CPT: qHTS for Inhibitors of human tyrosyl-DNA phosphodiesterase 1 (TDP1): qHTS in cells in presence of CPT. chicken DT40 Tdp1-/-;hTDP1 cells + 20 nM CPT, ATP luminescence, 48 h. Potency, µM (doses to about 46.2 µM), most hits filed as inhibitors. actives 12% (n = 420,000); also: nearly all actives have a fitted effect of over 55% in size
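Chicken DT40 Tdp1-/- cells complemented with human TDP1, 400 cells/well, exposed to compounds plus 20 nM camptothecin for at least 48 h at 37 C; viability read as ATP content by CellTiter-Glo luminescence.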
HT1080-NT tox: qHTS for induction of synthetic lethality in tumor cells producing 2HG: qHTS for the HT-1080-NT fibrosarcoma cell line. HT-1080-NT fibrosarcoma viability, CellTiter-Glo ATP luminescence, 48 h. Potency, µM (series often up to 46.1 µM), most hits filed as cytotoxic. actives 1.6% (n = 360,000);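 also: NT is the 2HG producing partner of a matched IDH1 knockdown line; nearly all actives have a fitted effect of over 55% in size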
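Fibrosarcoma NT cells, 750 per well in 5% FBS RPMI, were exposed to compound for 48 hours. Viability: CellTiter-Glo luminescence.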
HT1080 IDH1KD tx: qHTS for induction of synthetic lethality in tumor cells producing 2HG: qHTS for the HT-1080-IDH1KD cell line | AID 686971, 2013 | actives 2% (n = 360,000) | HT-1080 IDH1 knockdown viability, ATP luminescence, 48 h | Potency, µM (titrated, usually from 46.1 µM), hits mostly cytotoxic
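In this qHTS, HT-1080 cells depleted of IDH1 are exposed for 48 h at 37 °C to compound titrations. Toxicity is scored from CellTiter-Glo luminescence, with DMSO as full viability and medium alone as none.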
Hits are given with their value; i = inactive; ? = inconclusive; nt = not tested or not shown; ! = a repeat was not active; [ ] = another dose, or the depositor's remark. Unless noted, calls follow the shape of the dose curve; as a rule, active = well fitted curve in the direction sought with a large enough effect; inconclusive = small, poorly fitted or top-dose-only effect, or another doubt; inactive = no such curve, though single readings can be large; an effect the other way counts as inactive or inconclusive.

SMILES	IL1B secr inh	ALOX12 inh	DT40 TDP1 no CPT	DT40 TDP1 CPT	HT1080-NT tox	HT1080 IDH1KD tx
Cc1nonc1C1CCCN1Cc1nc(-c2ccccc2Cl)oc1C (configuration not stated)	i	i	15µM	?	i	i
O=S(=O)(c1ccc(NC(=S)N/N=C/c2ccc(Oc3ccccc3)cc2)cc1)N1CCOCC1	i	?	i	i	i	i
Cc1ccccc1-c1nc(CN2CCCC2c2ccc(F)cc2)c(C)o1 (configuration not stated)	i	i	16µM	21µM	i	i
CC(=O)N1c2ccc(S(=O)(=O)NCCC(=O)Nc3ccc(OC(F)(F)F)cc3)cc2CC1C (configuration not stated)	i	i	?	18µM	i	i
N#Cc1ccc(CN2CCN(C(=O)CCNS(=O)(=O)c3ccc(F)c(Cl)c3)CC2)cc1	i	i	18µM	?	i	i
Cc1c(CCOC(=O)C2C3CC4CC(C3)CC2C4)sc[n+]1CC(=O)c1ccc(Br)cc1 (configuration not stated)	-85	40µM!	18µM	?	?	?
C=CCn1c(=O)c(C(=O)Nc2cc(C)ccn2)c(O)c2ccccc21	i	i	26µM	29µM	?	i
COc1ccc(N=C2SCC(=O)N2c2ccc(OC)cc2)cc1	i	i	i	i	i	i
CCC(C)[C@H](NC(=O)Nc1ccc2oc(-c3cccnc3)nc2c1)C(=O)OC (some centres not stated)	nt	i	nt	nt	nt	nt
O=C(Nc1ccccc1)c1ccccc1OCc1ccc(F)cc1	i	i	i	?	i	i
O=C1C2C3C=CC(C3)C2C(=O)N1CCc1ccccc1 (configuration not stated)	i	i	i	i	i	i
Cc1nc(C)c(-c2csc(Nc3ccc(C(=O)O)c(O)c3)n2)s1	?	i	i	i	i	i
NC(=S)NN=Cc1nccc2c(C(F)(F)F)cccc12	i	?	0.73µM	0.52µM	?	?
O=C(O)c1ccccc1-c1ccccc1C(=O)Nc1ccc2c(c1)oc(=O)c1ccccc12	?	i	13µM	?	?	i
COc1ccc(CN(C)Cc2cc(C)no2)cc1OC	nt	i	nt	nt	nt	nt
CC(C)(C)C(=O)Nc1ccc(NC(=O)C2CCCC2)cc1	nt	i	nt	nt	nt	nt
N#Cc1c(NC(=O)c2cc(-n3cnnc3)ccc2Cl)sc2c1CCCC2	i	i	13µM	20.6µM	?	?
Cc1cn2c(-c3ccccc3F)nc(=S)nc2s1	nt	i	nt	nt	nt	nt
O=S1(=O)CCO[C@H]2Cc3ccccc3[C@H]2N1Cc1cccc(F)c1	i	i	i	21µM!	i	i
Cc1cccc(CN2CCN(C3CN(Cc4cn(Cc5ccc(Cl)cc5)nn4)S(=O)(=O)C3)CC2)c1 (configuration not stated)	i	?	21µM	18µM	i	i
Cc1[nH]n(-c2ccccc2)c(=O)c1/C=C1\C=NN=C1c1ccccc1	nt	i	i	i	i	i
O=C(O)CSc1ncnc2sc3c(c12)CCC3	i	i	?	?	i	i
CC(O)C(=O)Nc1ccc(C(F)(F)F)cc1 (configuration not stated)	nt	i	nt	nt	nt	nt
Cc1cc(C)c2c(n1)sc1c(=O)n(CC(=O)c3ccccc3)cnc12	i	i	i	?	i	i
Cc1cccc(NC(=O)c2ccc(N3C(=O)C4C5C=CC(C6CC56)C4C3=O)cc2)c1 (configuration not stated)	i	i	?	?	i	i
SMILES	IL1B secr inh	ALOX12 inh	DT40 TDP1 no CPT	DT40 TDP1 CPT	HT1080-NT tox	HT1080 IDH1KD tx
CCOC(=O)C1CCN(CC(O)COc2ccc(C(C)(C)CC)cc2)CC1 (configuration not stated)	?	i	18µM	16µM	i	i
COc1ccc(OC)c(N(CC(=O)NC2CC3CCC2C3)S(=O)(=O)c2ccccc2)c1 (configuration not stated)	-67	i	?	?	i	i
COc1ccc(NC(=O)c2cc(-c3cc(F)ccc3OCC3CCCO3)n[nH]2)c(C)c1 (configuration not stated)	-66	i	?	?	i	i
Clc1cccc(-n2cc(-c3ccccc3)c3c(NC4CCCC4)ncnc32)c1	nt	i	?	?	nt	nt
COc1ccccc1N1CCN(c2nc(CNC(=O)C3CCOC(C)(C)C3)nc3ccccc23)CC1 (configuration not stated)	nt	i	16.4µM	?	nt	nt
Cc1ccc2nc3n(c(=O)c2c1)-c1cc2ccccc2cc1C(=O)NC3Cc1ccccc1 (configuration not stated)	i	i	16µM	23µM	?	15µM
CCSc1nc2sc3c(c2c(=O)n1-c1ccccc1C)CCN(C)C3	i	?	29µM	?	i	i
CNC(=O)c1ccsc1NC(=O)c1sc2ccccc2c1Cl	i	i	?	13µM	?	i
Cc1cccnc1NC(N)=S	i	?	i	i	i	i
COc1ccc(CNC(=O)c2c(OCC3CC3)cc(=O)n3c2CCOCC3)cc1	nt	i	nt	nt	nt	nt
CCOc1cc(C2/C(=C(/O)c3ccc(OC(C)C)cc3)C(=O)C(=O)N2CCCOC)ccc1O (configuration not stated)	i	20µM	i	i	i	i
COc1cc2c(cc1OC)C(c1ccc(-c3ccc(Cl)c(Cl)c3)o1)=NCC2	-59	?	1.8µM	4.1µM	?	23µM
CCOC(=O)C1=NNC(C(=O)c2ccccc2)C1c1ccc(C)cc1 (configuration not stated)	i	?	i	i	i	i
COc1ccc(F)cc1-c1cc(NC(C)=O)c2ncc(-c3cccc(C(F)(F)F)c3)n2c1	?	?	?	29µM	?	?
Cc1cc(C(=O)Nc2sc3c(c2C#N)CCCC3)no1	i	35.5µM	?	?	?	?
Cc1ccc(S(=O)(=O)Cc2sc3ccccc3[n+]2C)cc1	i	?	?	i	i	i
O=C(Nc1ccc2[nH]cc(C(C(=O)O)N3CCCCC3)c2c1)c1ccccc1 (configuration not stated)	nt	i	nt	nt	nt	nt
CN(C)c1ccc(CNC(=O)C2(C)Cc3c(-c4cccc(C(F)(F)F)c4)ccnc3O2)cc1 (configuration not stated)	i	?	?	16µM	?	18µM
Cc1ccc(C#N)c(N2CC[C@@H](c3ccc4c(c3)OCO4)[C@H](O)C2)n1	nt	i	nt	nt	nt	nt
Cc1ccc(-c2nnc(SCC(=O)N3CCCCCC3)n2N)cc1	nt	i	nt	nt	nt	nt
COc1cc(CN2CCC(Cc3ccccc3)CC2)c([N+](=O)[O-])cc1OC	i	?	?	20.6µM	i	i
